# Screening data deposited in PubChem by National Center for Advancing Translational Sciences (NCATS).
# Most compounds without a hit are left out; they make up all but 2.6% or so of the library.
# p53ts 39C tox: kills p53ts cells at the nonpermissive temperature; H1299-p53A138V viability at 39C, ATP luminescence, 24 h; Potency, µM (highest dose often 46.1 µM), for the others: at the highest dose activity change, negative = cell killing, usual class: cytotoxic; hit rate 1.5% among 130,000; further: nearly all actives have a fitted effect of over 55% in size
# FLuc inh: firefly luciferase inhibition. P08659. purified firefly luciferase, luminescence, 8 min. Potency, µM (series often up to 57.1 µM), for the others: at the top dose activity change, negative = inhibition, actives largely listed as inhibitors. hit rate 2.2% among 72,000; further: nearly all actives have a fitted effect of over 40% in size
# Target sequence (P08659 whole entry, looked up): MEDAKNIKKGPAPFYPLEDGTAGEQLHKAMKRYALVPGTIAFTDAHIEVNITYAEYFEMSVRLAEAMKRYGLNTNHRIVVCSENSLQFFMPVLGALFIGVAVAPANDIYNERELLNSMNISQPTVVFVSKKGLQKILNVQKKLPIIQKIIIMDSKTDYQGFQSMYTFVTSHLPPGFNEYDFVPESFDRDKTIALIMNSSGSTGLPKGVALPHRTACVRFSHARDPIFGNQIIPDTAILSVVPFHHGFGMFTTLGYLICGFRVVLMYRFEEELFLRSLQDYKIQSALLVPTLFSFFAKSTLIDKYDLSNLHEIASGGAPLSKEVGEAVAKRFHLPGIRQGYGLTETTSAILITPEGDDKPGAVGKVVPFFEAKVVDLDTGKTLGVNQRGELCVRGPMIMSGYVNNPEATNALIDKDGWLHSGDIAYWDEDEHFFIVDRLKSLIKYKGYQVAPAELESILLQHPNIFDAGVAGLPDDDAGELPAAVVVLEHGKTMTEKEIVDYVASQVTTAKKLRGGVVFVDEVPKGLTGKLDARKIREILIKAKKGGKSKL
#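 Luminescence read-out after 8 min at room temperature; enzyme reaction used luciferin plus 10 uM ATP (linear range) in imidazole buffer pH 7.2 with KCl, MgCl2, Tween 20 and BSA. Each sample was run as a titration.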
# p53ts 32C kill: kills p53ts cells at the permissive temperature; H1299-p53A138V at 32C, ATP luminescence viability, 24 h; Potency, µM (titrated, usually from 46.1 µM), for inactives: at the highest dose activity change, negative = cytotoxicity, actives largely listed as cytotoxic; hit rate 0.93% among 130,000;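 further: 0% = DMSO and -100% = full killing by reference compound; nearly all actives have a fitted effect of over 55% in size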
#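 Cells: H1299 p53ts (A138V), 600/well, pre-incubated 16–30 h at 37C. Cpd up to 46 uM, 24 h, 32C. Readout: ATPlite luminescence, 20 min RT. Normalization: DMSO vs tamoxifen 100 uM. AC50 by Hill equation.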
# An asterisk follows results filed as active; ? = inconclusive; / = not tested or not shown; ! = not confirmed by another sample; [ ] = another dose, or the depositor's remark. The call rests on the fitted dose curve; in most records, active means well fitted curve in the direction sought with a large enough effect; inconclusive means small, poorly fitted or top-dose-only effect, or another doubt; inactive means no such curve, though single readings can be large; an effect the other way counts as inactive or inconclusive. Unless noted, on the % scale 0 is the no-effect control and ±100 the full control effect; potency means the concentration at half of the fitted maximal effect.
SMILES,p53ts 39C tox,FLuc inh,p53ts 32C kill
COc1ccc(CNC(=O)CSc2nnc(C)c3c(C)n(-c4ccccc4)nc23)c(OC)c1,12.6µM*,/,14.1%
CC[C@H](C)C(=O)O[C@@H]1CCC=C2C=C[C@H](C)[C@@H](CC[C@H]3C[C@@H](O)CC(=O)O3)[C@H]21,/,-1.1%,/
CC1(C)CNC(=O)c2sc(N3CCCCC3)nc2C1,-29.3%,2µM*,-19.4%
CC(C)[C@@H]1[C@H]2CC[C@H](C2)[C@H]1N,-5.9%,-0.8%,-3.3%
C=CCNc1ncnc2c1[nH]c1ccc(C)cc12,?,10µM*,?
Cc1cnc(CNc2nc(-c3ccc(N(C)C)cc3)nc3ccccc23)cn1,10µM*,0.794µM*,10µM*
COC(=O)[C@@H]1[C@@H]2C[C@H]3c4[nH]c5ccccc5c4CCN3C[C@@H]2CC[C@@H]1O,11.9%[9.22 µM],4.0%[11.4 µM],-0.4%[9.22 µM]
CCn1ccc2cc(S(=O)(=O)N3CCC(C(=O)NCCOC)CC3)ccc21,-10.0%,/,-11.4%
COC(=O)c1ccc(NC(=O)CSc2ccc(-c3sc(-c4ccccc4)nc3C)nn2)cc1,3.5%,/,-1.7%
Cc1ccccc1NC(=O)C1CCN(S(=O)(=O)c2cccc3nonc23)CC1,4.6%,/,3.6%
COc1ccc(NC(=O)C(C)n2nc(-c3ccc(C)c(C)c3)ccc2=O)cc1OC (centres undefined),-1.4%,/,-8.1%
CC(C)(C)c1ccc(C(=O)Nc2onc3c2CCCC3)cc1,12.6µM*,/,12.6µM*
O=C(c1ccc(N2CCOCC2)cc1)c1cccs1,7.94µM*,10µM*,12.6µM*
Cc1ccnc(NC(=O)Nc2cccc(F)c2)c1,?,3.16µM*,?
O=C(Nc1ccc(C(=O)N2CCN(c3cccc(Cl)c3)CC2)cc1)c1nsc2ccccc12,?,/,-23.3%
CCOc1ccc(N(C(=O)c2ccc(Cl)cc2)S(=O)(=O)c2ccc3c(c2)n(C)c(=O)n3C)cc1,-15.1%,/,8.2%
Cc1cc(C)c(CSc2nnc(C)n3c2cc2occc23)c(C)c1,20µM*,/,-19.8%
Clc1ccc2c(c1)C(N1CCNCC1)Cc1ccccc1S2 (centres undefined),-20.2%,/,?
CC(=O)Oc1cccc(/C=c2\sc3nc(-c4ccco4)nn3c2=O)c1,8.7%,-2.7%,18.0%
COc1ccc(-c2coc3ccc(OC4OC(COC(C)=O)C(OC(C)=O)C(OC(C)=O)C4OC(C)=O)c(OC(C)=O)c3c2=O)cc1 (centres undefined),-8.2%,/,0.1%
O=C(c1cc2ccccc2oc1=O)N1CCN(c2ccc(N3CCOCC3)nn2)CC1,?,15.8µM*,?
COc1cccc(CNC(=O)Cn2nc(N3CCN(c4ccccc4OC)CC3)ccc2=O)c1,0.7%,/,-0.4%
O=C(Oc1ccc2ccccc2c1)c1ccco1,6.3%,-20.0%,-4.1%
O=C(N/N=C/c1ccco1)c1cc(-c2ccccc2)n[nH]1,20.2%,/,-0.1%
Cc1ccc(C)c(-c2nc3cc(N)ccc3o2)c1,-23.0%,-8.3%,-5.7%
SMILES,p53ts 39C tox,FLuc inh,p53ts 32C kill
CSc1oc(-c2ccccc2)nc1S(=O)(=O)c1ccc(F)cc1,9.2%,1.3%,9.5%
CCCC[C@]1(C2CCCC2)Cc2cc(OCC(=O)O)c(Cl)c(Cl)c2C1=O,-0.6%,-0.1%,14.3%
Cc1ccc(-n2ncc3c(Nc4cccc(C)c4C)ncnc32)cc1,?,/,-7.5%
O=C1c2ccccc2NC(c2ccc3c(c2)OCCO3)N1c1ccc2c(c1)OCCO2 (centres undefined),5.01µM*,20µM*,6.31µM*
Cc1cc(C2(c3cc(C)c(O)cc3C)OS(=O)(=O)c3ccccc32)c(C)cc1O,-6.1%,/,2.0%[1.84 µM]
COc1ccc(NC(=O)C(C)Sc2cc(-c3ccccc3)nc(C)n2)cc1Cl (centres undefined),16.8%,/,?
CN1CCc2cccc3c2[C@H]1Cc1ccc(O)c(O)c1-3,6.31µM*,-5.2%,25.1µM*
CCOC(=O)c1cc(-c2ccccc2)n(CCC(=O)Nc2ccc(C(F)(F)F)cc2)c1C,?,/,4.5%
O=c1c(-c2ccc(F)c(F)c2)nc2cncnc2n1C1CC1,-3.9%,1.4%[11.4 µM],2.5%
CC(C)NC[C@@H](O)COc1ccccc1-n1cccc1,-18.7%,0.4%,-9.1%
CCCCCCCCCCCCCCCCCC(=O)NCCc1ccc(O)c(O)c1,-9.5%,/,13.3%
COc1ccccc1Cn1cc(C(=O)c2ccc(Cl)cc2)c(=O)c2ccccc21,12.6µM*,/,?
COc1ccc(OC)c(CCNC(=O)CCCn2c(=O)c3cccn3c3ccccc32)c1,-8.5%,/,1.2%
S=C(c1ccc(-c2cccc(Cl)c2)o1)N1CCOCC1,-23.2%,12.6µM*,?
COc1ccc(C(=O)COC(=O)C(CC(C)C)N2C(=O)c3ccccc3C2=O)cc1 (centres undefined),?,/,15.8µM*
CCCCCCCCCCCCCCCC(=O)NCCc1ccc(O)c(O)c1,-14.8%,/,13.1%
COc1ccc(Cn2ccc3nc(C)c(C(=O)N4CCN(c5ccccc5F)CC4)cc3c2=O)cc1,?,/,-10.1%
CCCCCOc1ccc(Cn2c(=O)oc3ccccc32)cc1,?,/,-4.5%
O=C(CSc1nn(-c2ccc(Cl)cc2)c(=S)s1)N1CCN(C(=O)c2ccco2)CC1,2.1%,2.7%,6.6%
Cn1c(=O)[nH]c(=O)c2c1nc(CN1CCN(c3cccc(Cl)c3)CC1)n2CCCc1ccccc1,3.98µM*,-1.0%,5.01µM*
Cc1cccc(C)c1NC(=O)Cn1c(=O)n(Cc2ccc(C(=O)NCc3ccco3)cc2)c(=O)c2sccc21,-22.9%,/,-6.4%
Nc1nc2ccc(N3CCOCC3)cc2s1,3.98µM*,15.8µM*,3.98µM*
COc1ccc(-n2c(=O)c(-c3cn(C)c4ccccc34)nc3cnc(N4CCOCC4)nc32)cc1,-8.0%,0.9%[11.4 µM],4.4%
Cc1cccc(OC(=O)c2cc(-c3ccc4c(c3)OCCO4)on2)c1C,?,/,20µM*
Cc1ccc(C(=O)Nc2ccccc2N2CCOCC2)c(C)c1,-8.3%,/,-13.0%
SMILES,p53ts 39C tox,FLuc inh,p53ts 32C kill
O=C1CS(=O)(=O)C2(C(=O)Nc3ccccc32)N1c1cccc(Cl)c1 (centres undefined),-3.1%,/,3.5%
c1ccc(Cn2ncc3c(N4CCCCC4)ncnc32)cc1,4.3%,-0.5%,-1.9%
Cc1ccc(NC(=O)c2ccco2)c(OCc2cc(=O)n3cc(C)sc3n2)c1,-3.0%,/,7.2%
CSc1oc(-c2ccc(F)cc2)nc1S(=O)(=O)c1ccccc1,-1.6%,-1.4%,-0.8%
COc1cccc(-c2cc(NCc3cccc(C)c3)ncn2)c1,-26.3%,-1.6%[2.29 µM],-8.1%
Cc1ccc(NC(=O)c2cc(C)on2)cc1,?,15.8µM*,?
COc1cc(S(=O)(=O)NCCc2c(C)[nH]c3ccc(C)cc23)ccc1Br,-13.2%,/,-2.7%
COC1=C(OC)C(=O)c2ccccc2C1=O,3.98µM*,-6.5%,6.31µM*
CCC(CO)Nc1ncnc2c1cnn2-c1ccc(C)cc1 (centres undefined),15.8µM*,/,?
FC(F)(F)c1cccc(Nc2c3c(nc4ccc(Cl)cc24)CCC3)c1,12.6µM*,/,11.2µM*
O=C(c1ccc(OCCN2CCCCC2)cc1)c1c(-c2ccc(O)cc2)sc2cc(O)ccc12,25.1µM*!,2.8%[25.5 µM],20µM*!
COc1ccccc1Cn1cc(C(=O)c2ccc(Cl)cc2)c(=O)c2cc3c(cc21)OCCO3,?,/,-3.9%
OCCOCCNc1ncnc2c1cnn2-c1ccc(Cl)cc1,/,10µM*,/
CCc1ccc(NC(=O)c2cc(C)on2)cc1,?,7.94µM*,?
O=C1NCCCC1C(=O)N/N=C/c1ccccc1O (centres undefined),-8.6%,/,-0.1%
